Experimental data as given in PubChem BioAssay (EPA / NIEHS).
A structure can be active in one record and inactive in another. The source made the active and inactive calls. Rule for the calls: active = hit-call score of the fitted dose curve at least 0.9, where 1 is the maximum; inactive = score below 0.9.

Tested on: not listed separately
Experiment: ATG_BRE_CIS: Attagene CIS-FACTORIAL HepG2 Assay for human Bone Morphogenetic Protein (BMP) Response Element (BRE) (AID 2282933)
Details: HepG2 BMP response element reporter, Attagene transcription factor profiling; actives raise or lower the signal
Procedure, shortened: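 Multiplexed cis-reporter assay, HepG2, 24 h exposure. mRNA from reporter units quantified via RT-PCR/CE; DMSO baseline; bidirectional curve fit.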
In the case of `CCCSP(=S)(OCC)Oc1ccc(Cl)cc1Cl` (stereo not given), the outcome is reported as “inactive”.
In the case of `CCC[CH2][Sn]([CH2]CCC)([CH2]CCC)[CH2]CCC`, the AC50 is reported as 5.89 µM (active).
With `Cc1cc(Cl)ccc1O` the outcome was “inactive”.
For `O=[N+]([O-])c1cccc2ccccc12`, the outcome was “inactive”.
For `ClCCCCl`, the outcome was “inactive”.
For `CNC(=O)CSP(=O)(OC)OC`, the outcome was “inactive”.
With `N#Cc1ccccc1N` the outcome was “inactive”.
In the case of `Cc1ccc2nc3sc(=O)sc3nc2c1`, the AC50 is reported as 25 µM (active).
For `O=C(O)c1cc(I)cc(I)c1I`, the outcome was “inactive”.
In the case of `O=C(NC(=O)c1c(F)cccc1F)Nc1cc(Cl)c(F)c(Cl)c1F`, the outcome is reported as “inactive”.
In the case of `CCN(CCO)CCO`, the outcome is reported as “inactive”.
With `C1CN2CCN1CC2` the outcome was “inactive”.
In the case of `C=C(C)[C@@H]1CC=C(C=O)CC1`, the outcome is reported as “inactive”.
In the case of `CC1(C)[C@H](/C=C2\CCSC2=O)[C@@H]1C(=O)OCc1coc(Cc2ccccc2)c1`, the outcome is reported as “inactive”.
For `O=c1nc(O)n(Cl)c(=O)n1Cl`, the outcome was “inactive”.
For `[F][Sn]([c]1ccccc1)([c]1ccccc1)[c]1ccccc1`, the outcome was “inactive”.
In the case of `O=C1C[C@@H]2OCC=C3CN4CC[C@]56c7ccccc7N1[C@H]5[C@H]2[C@H]3C[C@H]46`, the outcome is reported as “inactive”.
In the case of `C=CC(=O)NC(C)(C)CC(C)=O`, the outcome is reported as “inactive”.
For `OCCCCO`, the outcome was “inactive”.
For `N#CS`, the outcome was “inactive”.
For `OC(c1ccc(Cl)cc1)(c1ccc(Cl)cc1)c1cccnc1`, the outcome was “inactive”.
With `O=[N+]([O-])c1ccccc1O` the outcome was “inactive”.
For `CCOc1cc(C=O)ccc1O`, the outcome was “inactive”.
For `C=CCOC(F)(C(F)(F)F)C(F)(F)F`, the outcome was “inactive”.
For `Cc1cc(Cl)ccc1OC(C)C(=O)O` (stereo not given), the outcome was “inactive”.
In the case of `Brc1ccc(Br)cc1`, the outcome is reported as “inactive”.
In the case of `CNC(=O)N(C)c1nc2ccccc2s1`, the outcome is reported as “inactive”.
For `O=[N+]([O-])c1cc([As](=O)(O)O)ccc1O`, the outcome was “inactive”.
In the case of `Cc1c([N+](=O)[O-])c(C)c([N+](=O)[O-])c(C(C)(C)C)c1[N+](=O)[O-]`, the outcome is reported as “inactive”.
In the case of `CCCSP(=S)(OCC)Oc1ccc(SC)cc1` (stereo not given), the outcome is reported as “inactive”.
With `C#C[C@]1(O)CC[C@H]2[C@@H]3CCC4=CC(=O)CC[C@]4(C)[C@H]3CC[C@@]21C` the outcome was “inactive”.
In the case of `O=NN1CCCCCCC1`, the outcome is reported as “inactive”.
For `BrCCCCBr`, the outcome was “inactive”.
With `CC(C)CP(=S)(S)CC(C)C` the outcome was “inactive”.
With `O=c1[nH]c(=O)n(Cl)c(=O)n1Cl` the outcome was “inactive”.
For `CC(C)=CC1C(C(=O)OCc2cccc(Oc3ccccc3)c2)C1(C)C` (stereo not given), the outcome was “inactive”.
With `CCOP(=S)(OCC)Oc1ccc(Cl)cc1Cl` the outcome was “inactive”.
For `CCN(CC)C(=O)C(Cl)=C(C)OP(=O)(OC)OC`, the outcome was “inactive”.
For `CC(C)(C1CCC(O)CC1)C1CCC(O)CC1` (stereo not given), the outcome was “inactive”.

Molecular target: Retinoic acid receptor alpha (Homo sapiens) (UniProt P10276)
Sequence (P10276 whole entry, looked up): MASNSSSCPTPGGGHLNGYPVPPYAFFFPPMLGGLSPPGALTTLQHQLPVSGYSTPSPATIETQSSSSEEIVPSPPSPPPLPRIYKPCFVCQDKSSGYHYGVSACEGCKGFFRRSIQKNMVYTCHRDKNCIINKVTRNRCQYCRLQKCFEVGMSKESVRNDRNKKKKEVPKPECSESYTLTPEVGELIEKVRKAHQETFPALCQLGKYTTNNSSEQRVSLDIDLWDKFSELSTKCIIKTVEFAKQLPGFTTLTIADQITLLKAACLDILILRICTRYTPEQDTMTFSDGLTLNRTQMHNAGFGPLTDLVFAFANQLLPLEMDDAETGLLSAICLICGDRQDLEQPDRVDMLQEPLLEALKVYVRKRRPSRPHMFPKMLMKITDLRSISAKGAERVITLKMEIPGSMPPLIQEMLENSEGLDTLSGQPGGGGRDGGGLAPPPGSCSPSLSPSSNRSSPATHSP
Experiment: ATG_DR5_RAR_CIS: Attagene CIS-FACTORIAL HepG2 Assay for human Retinoic Acid Receptor Alpha (RARE), DR5 submotif (AID 2282934);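 for AC50: reporter responds to endogenous RAR alpha beta and gamma in HepG2 not RARA alone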
Details: HepG2 Attagene cis-factorial RARE DR5 reporter, mRNA; actives raise or lower the signal
Procedure, shortened: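 Reporter transcripts from a DR5-regulated unit, measured via RT-PCR plus capillary electrophoresis, reflect endogenous RAR activity in transiently transfected human HepG2 liver cells. Exposure lasted 24 h; gain or loss of signal scored against DMSO.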
With `CCCSP(=S)(OCC)Oc1ccc(Cl)cc1Cl` (stereo not given) the outcome was “inactive”.
With `CCC[CH2][Sn]([CH2]CCC)([CH2]CCC)[CH2]CCC` the AC50 was 0.283 µM (active).
For `Cc1cc(Cl)ccc1O`, the outcome was “inactive”.
In the case of `O=[N+]([O-])c1cccc2ccccc12`, the outcome is reported as “inactive”.
With `ClCCCCl` the outcome was “inactive”.
For `CNC(=O)CSP(=O)(OC)OC`, the outcome was “inactive”.
In the case of `N#Cc1ccccc1N`, the outcome is reported as “inactive”.
In the case of `Cc1ccc2nc3sc(=O)sc3nc2c1`, the AC50 is reported as 6.63 µM (active).
For `O=C(O)c1cc(I)cc(I)c1I`, the outcome was “inactive”.
With `O=C(NC(=O)c1c(F)cccc1F)Nc1cc(Cl)c(F)c(Cl)c1F` the outcome was “inactive”.
With `CCN(CCO)CCO` the outcome was “inactive”.
In the case of `C1CN2CCN1CC2`, the outcome is reported as “inactive”.
With `C=C(C)[C@@H]1CC=C(C=O)CC1` the outcome was “inactive”.
In the case of `CC1(C)[C@H](/C=C2\CCSC2=O)[C@@H]1C(=O)OCc1coc(Cc2ccccc2)c1`, the outcome is reported as “inactive”.
In the case of `[F][Sn]([c]1ccccc1)([c]1ccccc1)[c]1ccccc1`, the outcome is reported as “inactive”.
In the case of `O=C1C[C@@H]2OCC=C3CN4CC[C@]56c7ccccc7N1[C@H]5[C@H]2[C@H]3C[C@H]46`, the outcome is reported as “inactive”.
In the case of `C=CC(=O)NC(C)(C)CC(C)=O`, the outcome is reported as “inactive”.
With `OCCCCO` the outcome was “inactive”.
In the case of `OC(c1ccc(Cl)cc1)(c1ccc(Cl)cc1)c1cccnc1`, the outcome is reported as “inactive”.
With `O=[N+]([O-])c1ccccc1O` the AC50 was 27.3 µM (active) and the outcome was “inactive”.
With `CCOc1cc(C=O)ccc1O` the outcome was “inactive”.
In the case of `C=CCOC(F)(C(F)(F)F)C(F)(F)F`, the outcome is reported as “inactive”.
For `Cc1cc(Cl)ccc1OC(C)C(=O)O` (stereo not given), the outcome was “inactive”.
For `Brc1ccc(Br)cc1`, the outcome was “inactive”.
With `CNC(=O)N(C)c1nc2ccccc2s1` the outcome was “inactive”.
In the case of `O=[N+]([O-])c1cc([As](=O)(O)O)ccc1O`, the outcome is reported as “inactive”.
In the case of `Cc1c([N+](=O)[O-])c(C)c([N+](=O)[O-])c(C(C)(C)C)c1[N+](=O)[O-]`, the AC50 is reported as 3.83 µM (active).
With `CCCSP(=S)(OCC)Oc1ccc(SC)cc1` (stereo not given) the outcome was “inactive”.
With `C#C[C@]1(O)CC[C@H]2[C@@H]3CCC4=CC(=O)CC[C@]4(C)[C@H]3CC[C@@]21C` the outcome was “inactive”.
With `O=NN1CCCCCCC1` the outcome was “inactive”.
With `BrCCCCBr` the outcome was “inactive”.
With `CC(C)CP(=S)(S)CC(C)C` the outcome was “inactive”.
With `CC(C)=CC1C(C(=O)OCc2cccc(Oc3ccccc3)c2)C1(C)C` (stereo not given) the outcome was “inactive”.
In the case of `CCOP(=S)(OCC)Oc1ccc(Cl)cc1Cl`, the outcome is reported as “inactive”.
With `CCN(CC)C(=O)C(Cl)=C(C)OP(=O)(OC)OC` the outcome was “inactive”.
With `CC(C)(C1CCC(O)CC1)C1CCC(O)CC1` (stereo not given) the outcome was “inactive”.

Molecular target: Transcription factor E2F1 (Homo sapiens) (UniProt Q01094)
Sequence (Q01094 whole entry, looked up): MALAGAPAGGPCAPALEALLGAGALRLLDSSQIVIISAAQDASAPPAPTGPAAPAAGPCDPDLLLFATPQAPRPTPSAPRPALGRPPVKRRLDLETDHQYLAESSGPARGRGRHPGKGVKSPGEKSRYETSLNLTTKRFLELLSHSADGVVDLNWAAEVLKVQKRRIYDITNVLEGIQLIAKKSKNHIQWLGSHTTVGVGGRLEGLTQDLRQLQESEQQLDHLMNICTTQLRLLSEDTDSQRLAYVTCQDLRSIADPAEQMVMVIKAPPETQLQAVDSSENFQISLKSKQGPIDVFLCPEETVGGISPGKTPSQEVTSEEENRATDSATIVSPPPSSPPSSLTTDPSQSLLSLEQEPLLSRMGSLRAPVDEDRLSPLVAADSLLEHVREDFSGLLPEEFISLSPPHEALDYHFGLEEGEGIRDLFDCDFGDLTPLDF
Experiment: ATG_E2F_CIS: Attagene CIS-FACTORIAL HepG2 Assay for human E2F Transcription Factor 1 (AID 2282935)
Details: HepG2 Attagene cis-reporter, E2F reporter RNA transcripts; actives raise or lower the signal
Procedure, shortened: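 Gain or loss of reporter transcript, fitted against DMSO, reflects E2F1-driven transcription. Transiently transfected HepG2 dosed 24 h before RNA isolation. Quantified by fluorescent RT-PCR products separated by capillary electrophoresis.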
In the case of `CCCSP(=S)(OCC)Oc1ccc(Cl)cc1Cl` (stereo not given), the outcome is reported as “inactive”.
With `CCC[CH2][Sn]([CH2]CCC)([CH2]CCC)[CH2]CCC` the outcome was “inactive”.
With `Cc1cc(Cl)ccc1O` the outcome was “inactive”.
In the case of `O=[N+]([O-])c1cccc2ccccc12`, the outcome is reported as “inactive”.
In the case of `ClCCCCl`, the outcome is reported as “inactive”.
With `CNC(=O)CSP(=O)(OC)OC` the outcome was “inactive”.
For `N#Cc1ccccc1N`, the outcome was “inactive”.
With `Cc1ccc2nc3sc(=O)sc3nc2c1` the outcome was “inactive”.
In the case of `O=C(O)c1cc(I)cc(I)c1I`, the outcome is reported as “inactive”.
With `O=C(NC(=O)c1c(F)cccc1F)Nc1cc(Cl)c(F)c(Cl)c1F` the outcome was “inactive”.
With `CCN(CCO)CCO` the outcome was “inactive”.
In the case of `C1CN2CCN1CC2`, the outcome is reported as “inactive”.
For `C=C(C)[C@@H]1CC=C(C=O)CC1`, the outcome was “inactive”.
With `CC1(C)[C@H](/C=C2\CCSC2=O)[C@@H]1C(=O)OCc1coc(Cc2ccccc2)c1` the outcome was “inactive”.
In the case of `O=c1nc(O)n(Cl)c(=O)n1Cl`, the outcome is reported as “inactive”.
With `[F][Sn]([c]1ccccc1)([c]1ccccc1)[c]1ccccc1` the outcome was “inactive”.
With `O=C1C[C@@H]2OCC=C3CN4CC[C@]56c7ccccc7N1[C@H]5[C@H]2[C@H]3C[C@H]46` the outcome was “inactive”.
For `C=CC(=O)NC(C)(C)CC(C)=O`, the outcome was “inactive”.
For `OCCCCO`, the outcome was “inactive”.
With `N#CS` the outcome was “inactive”.
With `OC(c1ccc(Cl)cc1)(c1ccc(Cl)cc1)c1cccnc1` the outcome was “inactive”.
For `O=[N+]([O-])c1ccccc1O`, the outcome was “inactive”.
With `CCOc1cc(C=O)ccc1O` the outcome was “inactive”.
In the case of `C=CCOC(F)(C(F)(F)F)C(F)(F)F`, the outcome is reported as “inactive”.
With `Cc1cc(Cl)ccc1OC(C)C(=O)O` (stereo not given) the outcome was “inactive”.
In the case of `Brc1ccc(Br)cc1`, the outcome is reported as “inactive”.
With `CNC(=O)N(C)c1nc2ccccc2s1` the outcome was “inactive”.
For `O=[N+]([O-])c1cc([As](=O)(O)O)ccc1O`, the outcome was “inactive”.
With `Cc1c([N+](=O)[O-])c(C)c([N+](=O)[O-])c(C(C)(C)C)c1[N+](=O)[O-]` the outcome was “inactive”.
For `CCCSP(=S)(OCC)Oc1ccc(SC)cc1` (stereo not given), the outcome was “inactive”.
For `C#C[C@]1(O)CC[C@H]2[C@@H]3CCC4=CC(=O)CC[C@]4(C)[C@H]3CC[C@@]21C`, the outcome was “inactive”.
For `O=NN1CCCCCCC1`, the outcome was “inactive”.
With `BrCCCCBr` the outcome was “inactive”.
In the case of `CC(C)CP(=S)(S)CC(C)C`, the outcome is reported as “inactive”.
In the case of `O=c1[nH]c(=O)n(Cl)c(=O)n1Cl`, the outcome is reported as “inactive”.
For `CC(C)=CC1C(C(=O)OCc2cccc(Oc3ccccc3)c2)C1(C)C` (stereo not given), the outcome was “inactive”.
In the case of `CCOP(=S)(OCC)Oc1ccc(Cl)cc1Cl`, the outcome is reported as “inactive”.
For `CCN(CC)C(=O)C(Cl)=C(C)OP(=O)(OC)OC`, the outcome was “inactive”.
With `CC(C)(C1CCC(O)CC1)C1CCC(O)CC1` (stereo not given) the outcome was “inactive”.
